Measured values taken from the supplement of paper PMC3334620.
The full ranking holds about 33,000 sequences; the median of “E-score (-0.5 to 0.5)” is about -0.041, and the highest 2% start at about 0.37. The full list was thinned out, with the highest values kept by preference.

Target: T1, Ecm22 (UniProt Q05958)
T1 sequence: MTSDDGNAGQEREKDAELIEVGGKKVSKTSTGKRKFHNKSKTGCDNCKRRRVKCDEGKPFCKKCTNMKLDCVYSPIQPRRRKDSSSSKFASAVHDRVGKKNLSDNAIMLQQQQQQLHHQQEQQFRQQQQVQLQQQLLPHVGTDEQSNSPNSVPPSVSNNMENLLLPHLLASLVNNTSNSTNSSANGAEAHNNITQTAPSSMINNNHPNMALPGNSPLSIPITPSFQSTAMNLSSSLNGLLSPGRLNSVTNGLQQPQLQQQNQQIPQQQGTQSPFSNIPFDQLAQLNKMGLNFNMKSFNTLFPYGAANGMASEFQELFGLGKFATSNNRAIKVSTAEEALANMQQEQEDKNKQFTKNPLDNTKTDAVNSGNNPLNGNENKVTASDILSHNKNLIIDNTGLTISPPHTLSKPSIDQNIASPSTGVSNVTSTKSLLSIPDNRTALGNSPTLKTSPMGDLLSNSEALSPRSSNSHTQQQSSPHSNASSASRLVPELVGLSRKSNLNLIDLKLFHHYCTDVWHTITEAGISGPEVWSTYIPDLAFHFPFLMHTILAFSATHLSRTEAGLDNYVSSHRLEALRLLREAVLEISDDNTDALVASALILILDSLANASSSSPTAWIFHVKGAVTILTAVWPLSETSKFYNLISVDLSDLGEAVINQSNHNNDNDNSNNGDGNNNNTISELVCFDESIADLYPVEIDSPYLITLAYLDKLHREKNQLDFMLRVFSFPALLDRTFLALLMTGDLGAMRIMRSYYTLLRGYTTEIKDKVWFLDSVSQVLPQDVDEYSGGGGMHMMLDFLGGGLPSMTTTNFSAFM
Assay: PBM E-score (8-mer binding enrichment) (E-score (-0.5 to 0.5)); higher = stronger / more preferred TF binding
Conditions: protein concentration: 200 nM; construct: GST-full length
How it was run: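 GST-tagged yeast TFs (full-length or DNA-binding domain) were made by PURExpress in vitro transcription/translation and applied at about 100-200 nM to universal all-10-mer Agilent arrays. The arrays were made double-stranded by primer extension, on fresh or once-stripped slides. Bound protein was detected with fluorescent anti-GST, and scans were normalised with masliner. Each ungapped eight-base word, pooled with its reverse complement, received an E-score (modified Wilcoxon-Mann-Whitney statistic) from the Universal PBM Analysis Suite.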

| Sequence | PBM E-score |
| --- | --- |
| TGAACGAA | 0.434 |
| CTACGGCC | 0.018 |
| AAATCGTG | 0.0433 |
| CGGACCCG | 0.21 |
| AGGGGAAA | -0.223 |
| ACGAGTAT | 0.382 |
| CCGAGATA | 0.186 |
| CGTATGGA | 0.383 |
| CACTATCA | -0.0654 |
| GACGACGC | 0.145 |
| TCGAACAA | 0.109 |
| AATGAGTC | -0.0397 |
| ACGACAGC | 0.319 |
| AAACACCG | 0.14 |
| ACCGTACC | 0.416 |
| TCCGAACA | 0.0654 |
| GACGAGAA | 0.138 |
| GGTACAGA | -0.0866 |
| GGTACGCA | 0.263 |
| GGACGTAC | 0.126 |
| AGAACGTC | -0.0743 |
| GCATGCCA | 0.0106 |
| ACGACGTC | 0.393 |
| CCCTCAAA | -0.157 |
| CGCAAGCC | 0.0725 |

| Sequence | PBM E-score |
| --- | --- |
| ACCCTCGT | 0.449 |
| ATTCTTAC | -0.026 |
| CGCTCGTC | 0.168 |
| CATCGTTA | 0.259 |
| AGCCGTAC | 0.369 |
| TCGCCCGA | -0.102 |
| AGAACGGA | 0.0615 |
| AGATCGTC | -0.0821 |
| CTAAGCTC | -0.2 |
| CTTTTCCA | -0.271 |
| ACAGTTCC | -0.0566 |
| ACACATTA | 0.031 |
| ACGAAGCG | 0.317 |
| AAACTGAC | 0.00573 |
| GATCGATC | 0.171 |
| GCGAACGA | 0.397 |
| GACACCTC | 0.148 |
| GCTGGCAC | -0.325 |
| CACACATC | -0.226 |
| AGCGGGTA | 0.107 |
| ACACGATG | 0.17 |
| AACGACTC | 0.388 |
| ATCGACAG | 0.00794 |
| AGTCCCAA | -0.193 |
| AACATCAA | 0.0313 |

| Sequence | PBM E-score |
| --- | --- |
| ACTGTACG | 0.42 |
| AGGAATAT | 0.06 |
| ACGTATTC | 0.144 |
| AGTACACC | 0.0652 |
| CGGCACGA | 0.176 |
| AGCTCGTA | 0.477 |
| AGAGGCTA | -0.209 |
| CACGACGA | 0.108 |
| GGCCGACC | -0.224 |
| GCCGTACC | 0.441 |
| ACGCCGTG | -0.146 |
| GGACGAGA | 0.0358 |
| TACGAGTA | 0.467 |
| GTGTCGTA | 0.445 |
| GTTTCGTA | 0.44 |
| ACGAGTGG | 0.331 |
| CGCATACA | 0.111 |
| ACGGCACT | 0.0515 |
| CTGGCTCC | -0.202 |
| GCTACGGA | 0.232 |
| CAAGCCGC | -0.0639 |
| AACGAGGG | 0.439 |
| CCGGAATC | -0.169 |
| TGAAGTCA | -0.133 |
| AGGAAACG | 0.281 |

| Sequence | PBM E-score |
| --- | --- |
| GAATCGCA | -0.0229 |
| CGTCCGCC | -0.111 |
| AAACTCCG | -0.112 |
| CTTTTATC | -0.0345 |
| CACAGAAC | 0.00026 |
| TTAACGAA | 0.411 |
| ATCTCGAG | -0.0735 |
| ACGCTACG | 0.382 |
| CAGGTACG | 0.423 |
| CACGATAA | 0.00212 |
| TAAACGTA | 0.38 |
| CCGAAACG | 0.288 |
| CCCAGGTC | -0.218 |
| ATCTACGA | 0.304 |
| ACCGAAAG | 0.0863 |
| AATCGAGC | 0.237 |
| ACCCCCTC | -0.274 |
| AGCTACGC | 0.141 |
| CGTTCCGA | 0.444 |
| GTAGCAAA | 0.0111 |
| GGACCTCA | -0.206 |
| AACTGCAT | -0.00243 |
| AAACGGTC | 0.293 |
| GAAAACGA | 0.306 |
| CGTTCCAA | 0.365 |

| Sequence | PBM E-score |
| --- | --- |
| CTGAAGAC | 0.056 |
| GATCCGGC | -0.0487 |
| AGACGAAG | 0.0703 |
| TCCGAAGA | 0.0982 |
| CCACGATC | 0.0737 |
| CGTTCATC | 0.354 |
| AGTACGCG | 0.197 |
| AAAAACGA | 0.323 |
| CGTGTGCA | -0.0516 |
| CCGGAACA | -0.0629 |
| ACAATCGC | 0.226 |
| AGCCTAAC | -0.0712 |
| CCGCTACG | 0.339 |
| CGTTCCTC | 0.452 |
| ATCTCACG | -0.0833 |
| CGCTAACA | 0.0557 |
| GAGAACAA | 0.124 |
| GGAAACGA | 0.426 |
| ATACGACG | 0.485 |
| AAGCGTGT | -0.18 |
| GGTGCCAA | -0.179 |
| CGCCTTTC | 0.0685 |
| TAGCTGAA | 0.0371 |
| AAGAGGCT | -0.268 |
| ACATCTTG | -0.0408 |

| Sequence | PBM E-score |
| --- | --- |
| GGTATACC | 0.0922 |
| CGGCGAAA | 0.0597 |
| GCTTCCGA | 0.0694 |
| CGTTCCAG | 0.418 |
| AACGAGGC | 0.434 |
| CACGTTCC | 0.201 |
| GCGTACGA | 0.448 |
| GACGTAGA | -0.0256 |
| CCACCCGC | -0.0883 |
| CGTCGTGC | 0.177 |
| ATATAAAC | 0.212 |
| CAGGACGA | -0.283 |
| CCCATTAC | -0.101 |
| AGCATCAG | -0.0729 |
| CTCGCTCC | 0.405 |
| ACGGGTTA | 0.217 |
| ACTTACGG | 0.207 |
| ATAGTACG | 0.325 |
| GAGCGAGA | 0.377 |
| GCCGTTGA | -0.138 |
| ATCACTAA | -0.0903 |
| AGTGGAAT | -0.0777 |
| AAACGGTA | 0.287 |
| CGTATGAG | 0.354 |
| GATACGAA | 0.445 |

| Sequence | PBM E-score |
| --- | --- |
| GTCGTACA | 0.484 |
| CCTATACA | -0.00901 |
| CGCGTAGA | 0.107 |
| ATACGATC | 0.457 |
| CCAGGTCC | -0.192 |
| ACTCGTTG | 0.274 |
| AAACGAAC | 0.454 |
| CGATCTAG | 0.00932 |
| AGAACCCC | -0.179 |
| ATCTCCTC | -0.0702 |
| CAGTACGG | 0.27 |
| ACGACGAT | 0.325 |
| CGTAATAA | 0.247 |
| CACGTAAA | 0.106 |
| TCATACAA | -0.115 |
| CACGTAGA | -0.0914 |
| GGCACAAC | -0.169 |
| GATACTTA | -0.131 |
| CCGGCCGA | -0.113 |
| CTACGAGC | 0.413 |
| GAGTACAA | 0.0511 |
| AGGCTTTA | -0.133 |
